Laboratory results from PubChem BioAssay AID1239 (SRMLSC, 2008).
Among all 190,000 compounds or so, about 3,100 (1.6%) were called active. Only a selection was taken, and actives are over-represented in it overall. Unmarked numbers belong to inactive results. Rule as the data show it: active = fold change above about 3.3; inconclusive = no clear call, values can overlap the other calls; inactive = below that.

Experiment: NF-kB upregulation, human neuronal cells – cell-based, HTS, primary screen (AID 1239)
Settings: NF-kB reporter expression, at 12.5 µM, active compounds read high

Row | Structure (SMILES) | fold change
1 | CSc1ccccc1NC(=O)CN(C)CC(=O)Nc1ccc(Cl)cc1[N+](=O)[O-] | 1.29
2 | O=C1/C(=C/c2cccs2)CCC1C1CCCC1 (configuration not stated) | 5.68 (active)
3 | COCCNc1nc2nonc2nc1N1CCCC1c1nccs1 (configuration not stated) | 1.05
4 | Cc1c(C(=O)Nc2ccccc2)sc2nc3n(c(=O)c12)CCCCC3 | 1.58
5 | COn1c(-c2ccc(Cl)cc2Cl)nc2ncccc21 | 1.29
6 | CNc1nc2c(C)cccn2c(=O)c1C=Nc1ccc(OC)cc1 | 1.61
7 | CCOn1c(=O)c(=O)n(O)c2ccccc21 | 1.15
8 | OCCNc1nc2ccccc2[nH]1 | 1.02
9 | COc1cccc(NC(=S)N(Cc2ccc(C)cc2)Cc2ccccn2)c1 | 1.01
10 | CCOC(=O)CCNC(=O)N1CCCC(C(=O)c2ccccc2SC)C1 (configuration not stated) | 1
11 | O=C(Nc1ccc2nccnc2c1)c1ccco1 | 1.46
12 | COc1ccccc1-n1ccnc1SCC(=O)NC(C)(C)C | 1.09
13 | CNC(=S)N1N=C(c2ccccc2)CC1c1ccc(Br)cc1 (configuration not stated) | 1.3
14 | O=C(Nc1ccc2oc(-c3ccccc3F)nc2c1)c1ccco1 | 5.05 (active)
15 | CNc1nc(Nc2ccc(C)c(Cl)c2)nc(N)c1[N+](=O)[O-] | 5.21 (active)
16 | COc1ccccc1N(C)S(=O)(=O)c1ccc(Cl)c(C(=O)N2CCC(C(N)=O)CC2)c1 | 1.12
17 | O=C(Nc1ccccc1)c1ccc2c(c1)OCO2 | 3.31 (active)
18 | Fc1ccccc1N=C1Nc2cccc3cccc1c23 | 0.99
19 | O=C(OCc1ccc([N+](=O)[O-])cc1)c1ccccn1 | 1.29
20 | Cc1cccc(CSc2nnc(NC(=O)CSc3nnc(C)s3)s2)c1 | 1.18
21 | Cc1ccnc(NC(=O)c2ccc(NC(=O)c3ccco3)cc2)c1 | 1.64
22 | CCCCOc1ccc(-c2nnc(-c3ccco3)o2)cc1 | 3.49 (active)
23 | COC(=O)c1ccc(CN2CCC(CO)(Cc3ccc(OC)cc3)CC2)cc1 | 1.33
24 | O=C(Nc1ccc2nc3n(c(=O)c2c1)CCCCC3)c1ccccc1Cl | 1.29
25 | CCOC(=O)CSc1nc(C)cc2c1C(=O)OC2 | 1.43
26 | COc1ccc(-c2noc(CSc3ccc(C)cc3)n2)cc1 | 1.04

Row | Structure (SMILES) | fold change
27 | O=C(Nc1nc2ccccc2s1)c1ccc2c(c1)OCO2 | 7.05 (active)
28 | COc1cccc(OCCCN2CCCCCC2)c1 | 1.08
29 | Cc1nc(-c2ccc(NC(=O)c3cccs3)cc2)cs1 | 5.59 (active)
30 | COc1ccc(NC(=S)N2N=CCC2c2ccccc2)cc1 (configuration not stated) | 3.93 (active)
31 | Cc1ccc(-c2cn(S(=O)(=O)c3cccc([N+](=O)[O-])c3)nc2N)cc1 | 1.2
32 | O=C(O)Cc1sc(-c2ccccc2)nc1-c1cccs1 | 1.28
33 | Cc1nc2cc(NC(=O)NCc3ccccc3)ccc2o1 | 1.54
34 | COc1cc(NC(=S)N2CCCC(C)C2)cc(OC)c1OC (configuration not stated) | 1.11
35 | CCOC(=O)CSc1nnc(-c2ccncc2)o1 | 1.05
36 | Cc1nn(C)c(C)c1S(=O)(=O)N1CCC(CO)(Cc2ccc(Cl)cc2)CC1 | 0.97
37 | Cc1cc(C(=O)N/N=C\C(Br)=C\c2ccccc2)c(C)o1 | 1.27
38 | COc1ccc(C(=O)NC2CCN(C(=S)NCCc3ccccc3)CC2)cc1 | 0.91
39 | COC(=O)c1sc(NC(=O)c2csc3c2CCCC3)nc1C | 4.92 (active)
40 | COCc1nnc(NC(=O)c2ccc3c(c2)OCO3)s1 | 2.07
41 | O=C(CCC1CCCN(Cc2ccc(O)c(Cl)c2)C1)NCc1ccccc1F (configuration not stated) | 1.07
42 | COc1ccc(CNc2c(CO)cnc3c2cnn3C)cc1 | 1.06
43 | O=C(COc1ccc(Cl)cc1)NCc1nnc(SCC(=O)NCC2CCCO2)o1 (configuration not stated) | 1.01
44 | Cc1ccc(-c2cc(C(=O)N3CCc4ccccc4C3)no2)cc1 | 1.06
45 | Cc1cc(C(C)(C)C)cc(C)c1N | 1.01
46 | Cc1cc(OCC(=O)NC2CCN(C)CC2)ccc1[N+](=O)[O-] | 0.99
47 | Cc1nnc(SCCCCSc2nnc(C)c(=O)[nH]2)[nH]c1=O | 1.03
48 | COC(=O)C1=C(C)N(C)C(=O)NC1c1ccc([N+](=O)[O-])o1 (configuration not stated) | 0.88
49 | Cc1cccc(C(=O)N2CCCN(C(=O)c3cccc(C)c3)CC2)c1 | 1.1
50 | CCOc1cc(C(=O)N2CCc3cc(OC)c(OC)cc3C2)ccc1OC(F)F | 4.22 (active)
51 | Cc1ccnc(Nc2nc3ccccc3s2)n1 | 4.25 (active)
52 | COc1ccc(CNC(=O)COC(=O)/C=C/c2ccc(S(=O)(=O)N3CCOCC3)cc2)cc1 | 1

Row | Structure (SMILES) | fold change
53 | Cc1cc(C(=O)NCCCc2ccccc2)no1 | 1.33
54 | Cc1ccc(N(NC(=O)C(C)(C)O)C(=O)c2ccccc2)cc1C | 1.37
55 | CCn1c(CSCc2c(Cl)cccc2Cl)n[nH]c1=S | 1.06
56 | COc1ccc(C2=NOC3(CC(=O)N(c4ccc(C)cc4)C3=O)C2)cc1 (configuration not stated) | 0.77
57 | COc1cccc(C(=O)NNC(=O)c2ccccc2Br)c1 | 1.05
58 | N#Cc1c(NC(=O)C2CCCO2)sc2c1CCCCC2 (configuration not stated) | 1.1
59 | Cc1ccc(Cn2ccc(NC(=O)c3cc(C(C)C)on3)n2)cc1 | 1.16
60 | O=C(/C=C/c1ccc2c(c1)OCO2)NCc1ccc(F)cc1 | 1.46
61 | CC(=O)c1cc(C#N)c(N2CCCCC2)nc1C | 1.09
62 | Cc1cccc2c(=O)n3c(nc12)CCCCC3 | 1.11
63 | Cn1cnc(C(F)(F)F)c1-c1ccc([N+](=O)[O-])cc1 | 1.2
64 | O=C(Cc1ccccc1)NC(=S)Nc1ccc(N2CCCCC2)cc1 | 1.04
65 | CC1CCCN(CC(O)COc2ccc3c(c2)OCO3)C1 (configuration not stated) | 1.2
66 | COc1ccc(NC(C)=O)cc1NC(=O)CN1CCN(C2c3ccccc3-c3ccccc32)CC1 | 3.62 (active)
67 | O=c1oc2ccccc2cc1-c1csc(Nc2ccc(O)cc2)n1 | 7.39 (active)
68 | Cc1c(Br)ccc(NC(=O)COc2ccccc2C(N)=O)c1C | 1.08
69 | N#CC1=C(N)Oc2[nH]c(=S)[nH]c(=O)c2C12C(=O)Nc1ccccc12 (configuration not stated) | 1.09
70 | CS(=O)(=O)c1sc2nc(-c3ccccc3)cc(-c3ccccc3)c2c1N | 1.16
71 | CCOC(=O)C1(Cc2cccc(OC)c2)CCN(Cc2csc(C(C)=O)c2)CC1 | 0.84
72 | Cc1cccc(NC(=S)NCCc2ccc(F)cc2)c1C | 1.04
73 | CCN(CC(=O)NCc1cccs1)C(=O)c1ccccc1F | 1.01
74 | Cc1csc(NC(=O)NC2(C(F)(F)F)Oc3ccccc3O2)n1 | 5.29 (active)
75 | Cc1cc(NC(=O)CSc2nc3ccccc3n2CC(C)C)no1 | 1.74
76 | CCc1ccc2c(c1)C1(NN=C(c3ccccc3)S1)C(=O)N2 (configuration not stated) | 4.48 (active)
77 | Cc1ccc2c(c1)C(O)(CC(=O)c1cccc(-n3cccc3)c1)C(=O)N2 (configuration not stated) | 1.11
78 | CC(=O)Nc1cccc(-c2csc(Nc3cccc(C)n3)n2)c1 | 8.2 (active)

Row | Structure (SMILES) | fold change
79 | CCN1C(=O)/C(=c2\s/c(=C3\Sc4ccccc4N3C)c(=O)n2C)N(C)C1=S | 1.16
80 | O=C(COC(=O)C1CCCCC1)Nc1ccc([N+](=O)[O-])cc1 | 6.28 (active)
81 | N/C(=N\OC(=O)CCc1ccccc1)c1cccnc1 | 1.31
82 | Cc1cs/c(=N\N=C\c2ccc(O)cc2)n1Cc1ccco1 | 4.11 (active)
83 | O=c1[nH]n(-c2ccc([N+](=O)[O-])cc2)c(=O)c2ccccc12 | 1
84 | O=c1oc2ccccc2cc1-c1cn(-c2ccccc2)c(=S)[nH]1 | 0.83
85 | CCCCCC(=O)Nc1ccc2oc(-c3ccncc3)nc2c1 | 0.96
86 | COc1ccc(OCCCC(=O)NCCc2ccccc2)cc1 | 1.08
87 | O=C(COc1ccc([N+](=O)[O-])cc1)Nc1ccc(N2CCCC2)cc1 | 1.07
88 | CCSc1nnc(NC(=O)Cc2ccccc2OC)s1 | 1.18
89 | N#C/C(=C\c1ccc(-c2cccc([N+](=O)[O-])c2)o1)C(=O)NCCN1CCOCC1 | 1.14
90 | CCCNS(=O)(=O)c1ccc(CCC(=O)N2CCCC2)cc1 | 1.25
91 | C/C(=N/O)c1ccc(N2C(=O)C3C4C=CC(C3C2=O)C2C3C(=O)N(c5ccc(/C(C)=N/O)cc5)C(=O)C3C42)cc1 (configuration not stated) | 1.33
92 | O=C(Nc1ccc(-c2nnc(-c3ccccc3)o2)cc1)C1CCCO1 (configuration not stated) | 4.06 (active)
93 | CN(C)c1ccnc(Nc2ccc(F)cc2)c1C#N | 1.02
94 | CC1(C)CN(c2ccc(-c3ccnc4ncnn34)cc2)C1=O | 1.23
95 | CC(C)(C)N(CC#CCC(O)(c1ccccc1)C1CCCC1)CCO (configuration not stated) | 1.15
96 | O=C(COc1ccccc1[N+](=O)[O-])NC1CC1 | 1.17
97 | O=C(CN1CCCCC1)Nc1ccccc1Cl | 1.2
98 | O=C(O)/C=C/c1ccc(S(=O)(=O)N2CCCCCC2)cc1 | 1.17
99 | Cc1cc(N)n2nc(-c3ccc(C(C)(C)C)cc3)cc2n1 | 5.07 (active)
100 | C/C(=C\C(=O)c1ccc(Br)cc1)N1CCCCC1 | 1.06
101 | CN1CCN(CC#CCC2(O)c3ccccc3-c3ccccc32)CC1 | 1.01
102 | COC(c1ccccc1)c1nnc(CCC(=O)N2CCN(CCOc3ccccc3)CC2)o1 (configuration not stated) | 1.23
